Test results from PubChem BioAssay (NCI).
Compounds without any hit were thinned out: in the full panel of roughly 83,000, 20% have a hit.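 Step 1: grow cells in 96-well plates. Step 2: add test compound at a single concentration. Step 3: incubate 48 h. Step 4: record percent growth.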 Values without a mark were called inactive. Activity calls are given as the source filed them. How the source made its calls: active means growth percent below 10; inactive means the rest.

Columns and labels:
Assay in all cases: NCI-60 one-dose screen, 48 h (100 = growth as untreated, 0 = no growth, -100 = all killed)
Conditions in all cases: 10 µM unless noted
[1] = tested on: DU-145 prostate
[2] = tested on: K-562 leukemia
[3] = tested on: MALME-3M melanoma
[4] = tested on: MDA-MB-231 breast
[5] = tested on: RXF 393 renal
[6] = tested on: SF-268 CNS
[7] = tested on: SF-295 CNS
[8] = tested on: SF-539 CNS
[9] = tested on: UACC-257 melanoma
[10] = tested on: M14 melanoma
[11] = tested on: HCT-15 colon
[12] = tested on: HT29 colon
[13] = tested on: SNB-75 CNS
[14] = tested on: SNB-19 CNS
[15] = tested on: U251 CNS
[16] = tested on: PC-3 prostate
[17] = tested on: SK-MEL-5 melanoma
[18] = tested on: UACC-62 melanoma
[19] = tested on: LOX IMVI melanoma
[20] = tested on: SK-MEL-28 melanoma

SMILES	growth [1]	growth [2]	growth [3]	growth [4]	growth [5]	growth [6]	growth [7]	growth [8]	growth [9]	growth [10]	growth [11]	growth [12]	growth [13]	growth [14]	growth [15]	growth [16]	growth [17]	growth [18]	growth [19]	growth [20]
Cc1cccc(/C=C/c2c(C(=O)/C=C/c3ccccc3)c(C)nc3ccccc23)c1	-62% (active)	3.77% (active)	-79.3% (active)	-14.1% (active)	-83% (active)	37.7%	-18.8% (active)	-84.9% (active)	-31.1% (active)	-12.8% (active)	-58.8% (active)	-24.2% (active)	-9.89% (active)	-80.5% (active)	-94.1% (active)	8.27% (active)	-58.1% (active)	-67.3% (active)	-86.1% (active)	-61.8% (active)
C=CCN=c1sc2c(n1NC(=O)c1cc3ccc1CCc1ccc(cc1)CC3)C(=O)c1ccccc1C2=O	-90.7% (active)	-12.3% (active)	-88.6% (active)	-6.76% (active)	-26.3% (active)	8.79% (active)	69.2%	-98.3% (active)	-72.6% (active)	-93.9% (active)	-68.3% (active)	26.1%	-94.6% (active)	4.59% (active)	0.221% (active)	0.37% (active)	-98.5% (active)	-36% (active)	-80.3% (active)	-35.4% (active)
O=C(N(c1ccccc1)c1ccccc1)n1cc(I)c2nc(Cl)nc(Cl)c21	43.3%	20.8%	73.4%	67.6%	40.1%	34.3%	48.2%	56.8%	53.7%	57.4%	30.6%	29.7%	35.1%	46.8%	24.2%	32.1%	63.9%	37.2%	31.1%	88.2%
Cc1cc(N2CCN(CCNc3ccnc4cc(Cl)ccc34)CC2)nc(N2CCOCC2)n1	74.8%	14.6%	60.1%	34.3%	42.9%	70.4%	75.5%	29.6%	54%	48%	27.4%	20.7%	88.3%	89.9%	64.5%	65.1%	25.4%	60.2%	13.7%	77.5%
COc1ccc(-c2ccc(=O)oc2-c2cc(OC)c(OC)c(OC)c2)cc1O	-53.4% (active)	-25.7% (active)	54.1%	15.9%	3.35% (active)	5.78% (active)	-21.7% (active)	-19.2% (active)	25.1%	-32.6% (active)	12.1%	-24% (active)	38.8%	25.3%	19.8%	36.9%	-55.5% (active)	34.7%	17.8%	47.4%
N#C/C(=C\c1c(-c2ccccc2)[nH]c2ccccc12)C(N)=O	108%	24%	93%	71.6%	122%	97.3%	99.7%	71%	105%	68.9%	56.4%	67.4%	32.5%	89.6%	79.6%	69.8%	64.7%	58.9%	76.2%	97.6%
COc1ccc(C(=O)/C=C/c2c(C(F)(F)F)nc3ccccn23)cc1OC	4.16% (active)	11.4%	41.5%	26.2%	14.8%	5.35% (active)	0.39% (active)	-13.3% (active)	30.5%	14.8%	-13.6% (active)	6.89% (active)	-19.9% (active)	16.5%	7.17% (active)	30.6%	4.43% (active)	5.04% (active)	-53.1% (active)	28.2%
CCOC(=O)c1csc(NC(=O)COc2ccc(/C=C3\Oc4ccccc4C3=O)cc2)n1	114%	62.7%	109%	81.7%	79.6%	88.3%	102%	95.5%	87.9%	94.6%	113%	106%	81.3%	87.9%	91.1%	96.2%	98.7%	79.6%	78.3%	112%
CCCn1cc2c(=O)nc3sc(Cc4ccccc4)c(C)n3c2n1	104%	77.5%	112%	99.3%	119%	94.8%	120%	99.7%	88.3%	112%	106%	98%	97.6%	98%	93.2%	98.5%	107%	95%	94%	123%
Cn1ccc(=O)c(C(=O)Nc2nsc3ccc([N+](=O)[O-])cc23)c1	63.2%	78.3%	65.7%	47.9%	35.9%	74.9%	110%	77.6%	89.6%	46.6%	54.9%	68.2%	72.1%	91.3%	63.1%	56.8%	87.4%	32.6%	51.3%	78.3%
N#Cc1nc(-c2ccc(F)cc2)oc1S(=O)(=O)N1CCOCC1	93.8%	7.52% (active)	1.99% (active)	83.2%	-27.8% (active)	114%	104%	66.7%	93.9%	54.2%	-29.9% (active)	36.5%	91.2%	95.8%	98.9%	91%	82.6%	89.9%	8.36% (active)	85.7%
CN(C)Cc1ccc(O)c(C(=O)O)c1	114%	107%	116%	121%	122%	104%	123%	100%	109%	113%	107%	107%	108%	109%	93.3%	105%	108%	104%	99.4%	119%
N#CSc1c[nH]c2cccc(/C=C/C(=O)/C=C(/C=C/c3cccc4[nH]cc(SC#N)c34)OB(F)F)c12	-69.4% (active)	-14.8% (active)	-52.8% (active)	-42.3% (active)	-77.6% (active)	8.33% (active)	-4.04% (active)	-8.18% (active)	-50.6% (active)	-40.9% (active)	-73.6% (active)	-74.5% (active)	-31.5% (active)	19.1%	-83.3% (active)	-19.6% (active)	-74.1% (active)	-50.5% (active)	-85.4% (active)	-47.9% (active)
O=C(Nc1nc2ccc(C(=O)N3CCN(/C=C/c4ccccc4)CC3)cc2s1)c1ccc(NCCc2ccccc2)c([N+](=O)[O-])c1	70.7%	-18.7% (active)	-0.217% (active)	66%	53.2%	63.2%	45.7%	71.7%	37.3%	12.9%	22.4%	5.52% (active)	79%	70.2%	42.3%	45%	15%	58.3%	47.4%	76%
